In all, about 5,500 compounds went through this assay and about 2,000 (36%) were called active. Inconclusive results (about 18%) are left out. No stated cut-off is given here; in the data, active means normalized growth mostly below about 0.91 (no sharp cut-off); inconclusive means no clear call, values can overlap the other calls; inactive means mostly above about 0.92. This is one part of the list.
Assay: chemical genetic growth profiling, strain panel (AID 1159580);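 further: tested at 20 µM; growth read once vehicle control cultures reached saturation at 30 °C; 1 = growth at the plate median or of vehicle wells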
Conditions: growth OD

Measured: normalized growth

N[C@@H](Cc1ccc(N(CCCl)CCCl)cc1)C(=O)O
inactive: S. cerevisiae deletion strains, locus YJR075W, strain HOC1, stronger effect = lower value 0.986 | S. cerevisiae deletion strains, locus YKL009W, strain mrt4, stronger effect = lower value 0.961 | S. cerevisiae deletion strains, locus YKL068W, stronger effect = lower value 0.971 | S. cerevisiae deletion strains, locus YKL085W, strain MDH1 (second series), stronger effect = lower value 0.991 | S. cerevisiae deletion strains, locus YKL085W, strain MDH1, stronger effect = lower value 0.991 | S. cerevisiae deletion strains, locus YKL160W, strain elf1, stronger effect = lower value 0.968 | S. cerevisiae deletion strains, locus YKL190W, strain CNB1, stronger effect = lower value 0.98 | S. cerevisiae deletion strains, locus YKR001C, strain vps1, stronger effect = lower value 0.961 | S. cerevisiae deletion strains, locus YKR026C, strain gcn3, stronger effect = lower value 0.979 | S. cerevisiae deletion strains, locus YKR091W, strain srl3, stronger effect = lower value 0.975 | S. cerevisiae deletion strains, locus YLL001W, strain dnm1, stronger effect = lower value 0.929 | S. cerevisiae deletion strains, locus YLL026W, stronger effect = lower value 0.989 | S. cerevisiae deletion strains, locus YLL041C, strain sdh2, stronger effect = lower value 0.982 | S. cerevisiae deletion strains, locus YLR027C, strain aat2, stronger effect = lower value 0.995 | S. cerevisiae deletion strains, locus YLR039C, strain RIC1, stronger effect = lower value 0.96 | S. cerevisiae deletion strains, locus YLR058C, strain SHM2, stronger effect = lower value 0.968 | S. cerevisiae deletion strains, locus YLR102C, strain apc9, stronger effect = lower value 0.981 | S. cerevisiae deletion strains, locus YLR113W, strain HOG1, stronger effect = lower value 1.03 | S. cerevisiae deletion strains, locus YLR221C, strain rsa3, stronger effect = lower value 0.958 | S. cerevisiae deletion strains, locus YLR258W, strain gsy2, stronger effect = lower value 0.983 | S. cerevisiae deletion strains, locus YLR262C, strain YPT6 (second series), stronger effect = lower value 0.979 | S. cerevisiae deletion strains, locus YLR262C, strain YPT6, stronger effect = lower value 0.898 | S. cerevisiae deletion strains, locus YLR268W, strain sec22, stronger effect = lower value 0.967 | S. cerevisiae deletion strains, locus YLR320W, strain mms22, stronger effect = lower value 0.97 | S. cerevisiae deletion strains, locus YLR330W, strain CHS5, stronger effect = lower value 0.986 | S. cerevisiae deletion strains, locus YLR342W, strain FKS1 (second series), stronger effect = lower value 0.983 | S. cerevisiae deletion strains, locus YLR342W, strain FKS1, stronger effect = lower value 0.978 | S. cerevisiae deletion strains, locus YLR357W, strain rsc2, stronger effect = lower value 0.954 | S. cerevisiae deletion strains, locus YLR370C, strain arc18, stronger effect = lower value 0.978 | S. cerevisiae deletion strains, locus YLR371W, strain rom2, stronger effect = lower value 0.978 | S. cerevisiae deletion strains, locus YLR384C, strain iki3, stronger effect = lower value 0.985 | S. cerevisiae deletion strains, locus YLR418C, strain cdc73, stronger effect = lower value 0.976 | S. cerevisiae deletion strains, locus YML016C, strain PPZ1, stronger effect = lower value 0.982 | S. cerevisiae deletion strains, locus YML032C, strain rad52, stronger effect = lower value 0.979 | S. cerevisiae deletion strains, locus YML120C, strain ndi1, stronger effect = lower value 0.952 | S. cerevisiae deletion strains, locus YML124C, strain tub3, stronger effect = lower value 0.987 | S. cerevisiae deletion strains, locus YMR058W, strain fet3, stronger effect = lower value 0.983 | S. cerevisiae deletion strains, locus YMR078C, strain ctf18, stronger effect = lower value 0.961 | S. cerevisiae deletion strains, locus YMR125W, strain sto1, stronger effect = lower value 0.97 | S. cerevisiae deletion strains, locus YMR129W, stronger effect = lower value 0.981 | S. cerevisiae deletion strains, locus YMR205C, strain PFK2, stronger effect = lower value 0.974 | S. cerevisiae deletion strains, locus YMR223W, strain ubp8, stronger effect = lower value 0.987 | S. cerevisiae deletion strains, locus YMR231W, strain pep5, stronger effect = lower value 0.987 | S. cerevisiae deletion strains, locus YMR263W, strain SAP30, stronger effect = lower value 0.982 | S. cerevisiae deletion strains, locus YMR307W, strain GAS1, stronger effect = lower value 0.915 | S. cerevisiae deletion strains, locus YNL067W, strain RPL9B, stronger effect = lower value 0.984 | S. cerevisiae deletion strains, locus YNL071W, strain lat1, stronger effect = lower value 0.932 | S. cerevisiae deletion strains, locus YNL128W, strain TEP1, stronger effect = lower value 0.982 | S. cerevisiae deletion strains, locus YNL153C, strain GIM3, stronger effect = lower value 0.976 | S. cerevisiae deletion strains, locus YNL183C, strain NPR1, stronger effect = lower value 0.966 | S. cerevisiae deletion strains, locus YNL209W, strain ssb2, stronger effect = lower value 0.983 | S. cerevisiae deletion strains, locus YNL233W, strain BNI4, stronger effect = lower value 0.994 | S. cerevisiae deletion strains, locus YNL248C, strain rpa49, stronger effect = lower value 0.978 | S. cerevisiae deletion strains, locus YNL250W, strain rad50, stronger effect = lower value 0.969 | S. cerevisiae deletion strains, locus YNL271C, strain bni1, stronger effect = lower value 0.979 | S. cerevisiae deletion strains, locus YNL298W, strain CLA4, stronger effect = lower value 0.979 | S. cerevisiae deletion strains, locus YNL307C, strain MCK1, stronger effect = lower value 0.985 | S. cerevisiae deletion strains, locus YNL322C, strain KRE1 (second series), stronger effect = lower value 0.989 | S. cerevisiae deletion strains, locus YNL322C, strain KRE1, stronger effect = lower value 0.982 | S. cerevisiae deletion strains, locus YNR049C, strain mso1, stronger effect = lower value 0.977 | S. cerevisiae deletion strains, locus YNR052C, strain pop2, stronger effect = lower value 0.974 | S. cerevisiae deletion strains, locus YOL006C, strain TOP1, stronger effect = lower value 0.954 | S. cerevisiae deletion strains, locus YOL012C, strain htz1 0.837 | S. cerevisiae deletion strains, locus YOL147C, strain pex11, stronger effect = lower value 0.986 | S. cerevisiae deletion strains, locus YOR001W, strain rrp6, stronger effect = lower value 0.988 | S. cerevisiae deletion strains, locus YOR061W, strain CKA2, stronger effect = lower value 0.962 | S. cerevisiae deletion strains, locus YOR069W, strain VPS5, stronger effect = lower value 0.998 | S. cerevisiae deletion strains, locus YOR070C, strain gyp1, stronger effect = lower value 0.979 | S. cerevisiae deletion strains, locus YOR080W, strain dia2, stronger effect = lower value 0.995 | S. cerevisiae deletion strains, locus YOR083W, strain WHI5, stronger effect = lower value 0.963 | S. cerevisiae deletion strains, locus YOR106W, strain vam3, stronger effect = lower value 0.996 | S. cerevisiae deletion strains, locus YOR136W, strain idh2, stronger effect = lower value 0.989 | S. cerevisiae deletion strains, locus YOR144C, strain elg1, stronger effect = lower value 0.99 | S. cerevisiae deletion strains, locus YOR184W, strain ser1, stronger effect = lower value 0.96 | S. cerevisiae deletion strains, locus YOR231W, strain MKK1, stronger effect = lower value 1.01 | S. cerevisiae deletion strains, locus YOR265W, strain rbl2, stronger effect = lower value 0.989 | S. cerevisiae deletion strains, locus YOR270C, strain vph1, stronger effect = lower value 0.981 | S. cerevisiae deletion strains, locus YOR290C, strain snf2, stronger effect = lower value 0.909 | S. cerevisiae deletion strains, locus YOR316C, strain cot1, stronger effect = lower value 0.97 | S. cerevisiae deletion strains, locus YPL051W, strain arl3, stronger effect = lower value 0.974 | S. cerevisiae deletion strains, locus YPL055C, strain LGE1, stronger effect = lower value 0.963 | S. cerevisiae deletion strains, locus YPL078C, strain atp4, stronger effect = lower value 0.974 | S. cerevisiae deletion strains, locus YPL106C, strain sse1, stronger effect = lower value 0.976 | S. cerevisiae deletion strains, locus YPL240C, strain hsp82, stronger effect = lower value 0.989 | S. cerevisiae deletion strains, locus YPL241C, strain CIN2, stronger effect = lower value 1.04 | S. cerevisiae deletion strains, locus YPL256C, strain CLN2, stronger effect = lower value 1.02 | S. cerevisiae deletion strains, locus YPR119W, strain clb2, stronger effect = lower value 0.991 | S. cerevisiae deletion strains, locus YPR141C, strain kar3, stronger effect = lower value 0.961 | S. cerevisiae deletion strains, locus YPR163C, strain tif3, stronger effect = lower value 0.984 | S. cerevisiae deletion strains, locus YPR167C, strain met16, stronger effect = lower value 0.972 | S. cerevisiae deletion strains, strain wtn01, stronger effect = lower value 0.982 | S. cerevisiae strains, strain wild type, stronger effect = lower value 0.983
